Screening results from PubChem BioAssay.
JMJD2A Tudor = JMJD2A Tudor domain (human) inhibition; O75164; AlphaScreen JMJD2A-Tudor / H3K4me3 peptide binding; Potency, µM (series often up to 114 µM), for the others: at the highest dose activity change, negative = inhibition, actives largely listed as inhibitors; actives 4.4% (n = 390,000); AID 504339; note: potency is the fitted concentration of half-maximal effect; % is set by controls: 0 for no effect and ±100 for the full control effect; nearly all actives have a fitted effect of over 50% in size
Target sequence (O75164 whole entry, looked up, the tested form may be a part): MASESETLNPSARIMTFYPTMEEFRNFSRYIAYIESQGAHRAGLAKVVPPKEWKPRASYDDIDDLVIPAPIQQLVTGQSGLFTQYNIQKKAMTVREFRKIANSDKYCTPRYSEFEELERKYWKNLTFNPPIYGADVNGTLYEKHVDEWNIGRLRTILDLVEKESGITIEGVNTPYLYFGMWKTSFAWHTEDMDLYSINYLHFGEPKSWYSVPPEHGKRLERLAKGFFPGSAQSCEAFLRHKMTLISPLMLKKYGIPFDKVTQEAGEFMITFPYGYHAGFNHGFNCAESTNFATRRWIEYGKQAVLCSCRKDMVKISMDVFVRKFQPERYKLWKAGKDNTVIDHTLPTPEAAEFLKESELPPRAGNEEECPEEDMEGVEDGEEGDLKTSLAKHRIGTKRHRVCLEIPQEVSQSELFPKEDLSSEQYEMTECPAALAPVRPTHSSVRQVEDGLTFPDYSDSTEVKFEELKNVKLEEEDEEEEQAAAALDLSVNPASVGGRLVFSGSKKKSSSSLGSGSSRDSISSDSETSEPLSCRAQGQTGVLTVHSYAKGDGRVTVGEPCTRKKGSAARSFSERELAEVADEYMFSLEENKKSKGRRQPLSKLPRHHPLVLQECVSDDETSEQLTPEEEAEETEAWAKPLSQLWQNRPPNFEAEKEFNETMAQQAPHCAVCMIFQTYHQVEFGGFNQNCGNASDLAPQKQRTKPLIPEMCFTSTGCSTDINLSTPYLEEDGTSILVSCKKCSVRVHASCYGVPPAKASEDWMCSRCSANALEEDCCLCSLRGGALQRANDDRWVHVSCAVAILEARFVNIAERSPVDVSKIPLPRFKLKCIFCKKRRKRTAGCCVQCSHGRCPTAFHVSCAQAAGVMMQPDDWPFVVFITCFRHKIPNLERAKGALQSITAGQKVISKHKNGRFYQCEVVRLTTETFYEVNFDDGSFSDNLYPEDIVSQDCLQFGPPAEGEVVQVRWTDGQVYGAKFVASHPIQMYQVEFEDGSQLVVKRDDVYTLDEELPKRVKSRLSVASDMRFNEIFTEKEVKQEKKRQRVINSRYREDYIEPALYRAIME
HP1b chromo inh = blocks HP1-beta chromodomain binding to methylated histone tails; AlphaScreen HP1-beta / biotin-H3K9me3 peptide binding; actives 0.56% (n = 390,000); AID 540317; Potency, µM (highest dose often 114 µM), for inactives: top-dose activity change, negative = inhibition, usual class: inhibitors; note: potency is the fitted concentration of half-maximal effect; nearly all actives have a fitted effect of over 70% in size
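Compound inhibition of the preformed complex between 50 nM HP1-beta and 50 nM biotinylated H3K9me3 peptide was read by AlphaScreen. Buffer was PBS pH 7.4 with 0.01% Tween-20. Incubations ran 30 min at room temperature, with 10 ug/mL donor/acceptor beads.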
G9a block = inhibitors of human histone lysine methyltransferase G9a; Q96KQ7; G9a H3K9 monomethylation, AlphaScreen, 2 h; Potency, µM (series often up to 102 µM), for the others: at the top dose activity, negative = inhibition, usual class: inhibitors; actives 8.8% (n = 350,000); AID 504332; note: potency is the fitted concentration of half-maximal effect; % is set by controls: 0 for no effect and ±100 for the full control effect; nearly all actives have a fitted effect of over 75% in size
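Chemiluminescent proximity detection of H3K9 monomethylation, read after 10 min bead incubation in the dark. Reaction: 20 nM G9a, 500 nM biotin-H3K9 peptide, 20 uM SAM cofactor, 2 h, room temperature, following 15 min enzyme-compound preincubation.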
BAZ2B inh = blocks human BAZ2B. Q9UIF8. AlphaScreen BAZ2B-H3K14Ac peptide displacement. Potency, µM (titrated, usually from 114 µM), for the others: at the highest dose activity change, negative = inhibition, hits mostly inhibitors. actives 4.4% (n = 360,000); note: potency is the fitted concentration of half-maximal effect; % is set by controls: 0 for no effect and ±100 for the full control effect; nearly all actives have a fitted effect of over 60% in size
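Compounds, titrated to a top concentration of 110 uM, were incubated 30 min at room temperature with preformed BAZ2B/acetyl-K14 H3 peptide complex (50 nM each). Proximity signal was measured by AlphaScreen after 20 min with beads.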
Six1-Eya2 blk = blocks human Six1 binding to Eya2; actives 0.56% (n = 360,000); AlphaScreen GST-Six1/His-Eya2 binding, biochemical; active compounds read low; Q15475+O00167; activity change, % (no concentration beside the values); in the data active = activity change below about -65%; inconclusive = mostly about -30% to -63%; note: % is set by controls: 0 for no effect and ±100 for the full control effect
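Compounds are tested against tagged Six1 and Eya2 proteins bridged by glutathione donor and nickel acceptor beads; after a one-hour incubation at 37 °C without light, AlphaScreen emission is recorded.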
CtBP-E1A inh = CtBP/E1A binding inhibition; activity change, % (concentration not given with the values); actives 0.49% (n = 340,000); AID 651724; AlphaScreen GST-E1A/His-CtBP binding, 1536-well; active compounds read low; in the data active = activity change below about -65%; inconclusive = mostly about -30% to -63%; note: % is set by controls: 0 for no effect and ±100 for the full control effect
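Steps: dispense buffer (Tris pH 8.0, NaCl 300 mM, TCEP 1 mM, BSA, Tween 20); add 5X protein mix (GST-E1A, His-CtBP, 125 nM each); pin 23 nL compound; 2 h at 37 °C, dark; add 5X beads (50 ug/mL); 1 h; read.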
* hit, by the source's call; ? = inconclusive; . = no result shown; [ ] = another dose, or the depositor's remark. Only some compounds are listed: those with a hit (about 10% of all), similar ones and a draw of the others. Unless noted, calls come from the whole dose curve; as a rule, active = well fitted inhibition curve with a large enough effect; inconclusive = small, poorly fitted or top-dose-only effect; inactive = no such curve, though single readings can be large or run the other way.

SMILES	JMJD2A Tudor	HP1b chromo inh	G9a block	BAZ2B inh	Six1-Eya2 blk	CtBP-E1A inh
COCCCNC(=O)Cn1nc(N2CCN(c3ccccc3)CC2)ccc1=O	-13%	52%	5%[59 µM]	8%	.	.
Cc1cccc(NC(=O)CSc2nc(=O)n(CCN3CCOCC3)c3c2CCC3)c1	1%	33%	-2%[59 µM]	-2%	.	.
COc1ccc(CNC(=O)C2CCN(S(=O)(=O)c3cccc(C(F)(F)F)c3)CC2)cc1	3%	24%	-30%	9%	1	-5
CN1CCc2c(sc3c2C(=O)NC(c2cn(Cc4ccccc4)c4ccccc24)N3)C1 (stereo unspecified)	40µM*	?	?	45µM*	-13	-27
O=C(COC(=O)c1ccc2ccccc2c1)NCc1ccccc1	.	.	.	.	22	10
Cc1csc(C(C)N(C)C(=O)c2ccc(OC3CCN(Cc4ccccn4)CC3)cc2)n1 (stereo unspecified)	-24%	8%	71µM*	?	-7	-1
COCCCNC(=O)c1sc2nc(C)c(C(=O)Nc3ccc(C)cc3C)c(-c3ccccc3Cl)c2c1N	1%	63%	-32%[59 µM]	9%	.	.
CCOc1ccccc1NC(=O)N(Cc1ccc(F)cc1)C1CCN(CC)CC1	-9%	24%	-33%[59 µM]	-11%	.	.
Cc1sc(C(C2C(=O)CC(C)(C)CC2=O)C2C(=O)CC(C)(C)CC2=O)cc1[N+](=O)[O-]	28µM*	-9%	7.9µM*	56µM*	1	.
C=CCn1c(C)csc1=Nc1ccc(C(=O)O)cc1	-21%	30%	?	.	1	4
Cn1c(CCN2CCN(c3ccccn3)CC2)nc2cc(NS(=O)(=O)c3ccc(Cl)cc3)ccc21	?	-9%	?	?	-13	-14
Cc1ccc(Cl)cc1N1CCN(C(=O)c2sc3nc4n(c(=O)c3c2C)CCC4)CC1	-15%	7%	-18%[59 µM]	1%	.	.
C=CCOc1c(CNC2CCCC2)cc(Cl)cc1OC	2%	23%	-30%	-8%	-15	-17
Oc1ccccc1-c1n[nH]c(=S)n1Cc1ccccc1	20µM*	12%	2.8µM*	?	-4	-1
Cc1ccc(-c2cn(-c3ccccc3)c(=S)[nH]2)cc1C	?	?	45µM*	32µM*	-4	-14
CCOc1cc(/C=C2\SC(=S)N(NC(=O)c3cccnc3)C2=O)ccc1O	-35%	?	10%[12.7 µM]	10µM*	?	?
O=C1C=C(C2CCCCC2)C(=O)c2ccccc21	40µM*	?	.	.	-7	-14
Cc1cccc(C(=O)NNC2=C(C(=O)C(F)(F)F)CCC2)c1O	79µM*	-22%	?	18µM*	-2	-25
COc1cc(NC(=S)NCCCN2CCOCC2)cc(OC)c1OC	-9%	20%	1%	-8%	9	-5
CC(=O)N1CCCc2cc(S(=O)(=O)NC(C(=O)NC3CCCCC3)C(C)C)ccc21 (stereo unspecified)	-8%	23%	35µM*	-2%	5	0
CC(NC(=O)c1ccccc1Cl)C1COc2ccccc2O1 (stereo unspecified)	7%	24%	-5%[59 µM]	1%	5	5
Cc1cccc(C)c1Nc1nnc(SCC(=O)Nc2ncc(C(F)(F)F)cc2Cl)s1	25µM*	-17%	2.2µM*	-7%	-24	12
Cc1ccc(NC(=O)N2CCC(CN3CCC(C)CC3)CC2)cc1F	-3%	27%	-20%[59 µM]	-12%	.	.
COc1ccc(Nc2nc3ccccc3nc2NS(=O)(=O)c2cccs2)c(OC)c1	-20%	33%	?	-15%	5	3
Cc1ccc(NC(=O)CN2C(=O)S/C(=C\c3cc(C)n(-c4ccc(C(=O)O)cc4)c3C)C2=O)cc1	?	2%	.	50µM*	-1	-2
SMILES	JMJD2A Tudor	HP1b chromo inh	G9a block	BAZ2B inh	Six1-Eya2 blk	CtBP-E1A inh
COC(=O)COc1ccc(S(=O)(=O)N2CCCCC2)cc1[N+](=O)[O-]	-12%	0%	1%	-10%	-10	1
CCN(Cc1ccccc1)c1ccc(/C=N/NS(=O)(=O)c2ccc(C)c([N+](=O)[O-])c2)cc1	?	?	8.9µM*	?	-28	-6
COC(=O)c1ccccc1NC(=O)c1oc2ccc3c(c2c1C)C(=O)CC(C)(C)O3	-17%	3%	0%[59 µM]	-5%	.	.
COc1ccc(C)cc1NC(=O)c1cc(S(=O)(=O)N2CCCCC2)c[nH]1	-22%	23%	-7%[59 µM]	-12%	.	.
COC(=O)c1cc2oc(C)cc2n1Cc1c(C)cc(C)cc1C	-24%	20%	4µM*	?	.	.
CC(=O)Nc1cc(F)c2c(c1F)Cc1cc(F)ccc1-2	-11%	15%[57 µM]	.	.	5	5
O=[S+]([O-])(c1ccc2c(c1)OCCO2)N1CCN([S+](=O)([O-])c2cc(Cl)ccc2F)CC1	-11%	.	.	.	.	.
CCOC(=O)c1ccc(NC(=O)CN2C(=O)NC3(CCC(C)CC3)C2=O)cc1 (stereo unspecified)	-17%[57.1 µM]	16%	3%	-15%	-3	22
CCCN1CCN(CCCNC(=O)C(CC)n2nc(C)n3c(cc4occc43)c2=O)CC1 (stereo unspecified)	-5%	41%	-6%	-3%	1	4
CCn1cc(/C=C(\NC(=O)c2ccccc2)C(=O)NCCCn2ccnc2)c2ccccc21	.	.	.	.	-5	3
CCOC(=O)C1CCCN(C(=O)CSc2ccccc2)C1 (stereo unspecified)	0%	25%	8%[59 µM]	3%	-1	-6
Cc1onc(NC(=O)c2ccc(Cl)cc2Cl)c1Br	-22%	11%	18µM*	-5%	1	0
FC(F)Oc1ccc(/C=N/c2c(-c3ccc(OC(F)F)cc3)nc3n2CCS3)cc1	50µM*	?	?	?	4	-2
COc1ccc(CC(=O)NNC(=O)CSc2nnc(C)n2-c2ccccc2)cc1	-35%	21%	?	7%	2	5
Cc1cc(F)ccc1S(=O)(=O)Nc1cc2c(C(=O)O)c(C)oc2c2ccccc12	?	-11%	-40%[59 µM]	-18%	.	.
COc1cc(OC)c(N(C)C(=O)c2cn(C3CCCC3)c(=O)c3c2c2ccccc2n3C)cc1Cl	?	-1%	?	?	.	.
O=C(Cn1c(-c2cccs2)cc2cc(F)ccc21)NCCCN1CCN(c2ccccc2F)CC1	-27%	42%	?	-13%	.	.
COc1ccc(NC(=S)NNC(=O)C(C)n2nc(C)c([N+](=O)[O-])c2C)cc1 (stereo unspecified)	-20%	1%	?	7%	-1	-3
CCCC(=O)N(Cc1cc(=O)[nH]c2ccccc12)c1ccc(C)cc1	89µM*	-9%	25µM*	-3%	0	3
O=C(/C=C/c1ccccc1[N+](=O)[O-])Oc1ccccc1	.	.	71µM*	?	.	.
COc1ccc(-c2oc3ncn4nc(-c5ccccc5C)nc4c3c2-c2ccc(OC)cc2)cc1	-8%	28%	-6%[59 µM]	1%	.	.
CCc1ccccc1NC(=O)CSc1ccsc1[N+](=O)[O-]	?	-22%	?	50µM*	-20	-12
CCOC(=O)C1CCCCN1Cc1ccc(F)cc1 (stereo unspecified)	4.5µM*	?	10µM*	50µM*	5	1
